Molecules are shown by their SMILES. Several values for one entry are separate records, joined by “and”; a condition that tells them apart may be missing. Equal entries are not always repeated.

Experimental findings from the supplement of paper PMC11383364 are described below.

This assay has as its system SUM149. As to the kind of experiment: percent difference in area under dose-response curve of relative cell number, RPMI vs HPLM; higher = drug relatively more effective in HPLM than RPMI (negative = less effective in HPLM). The following applies: treatment time: 72 h; dose range: 10-point, 1 nM to 20 µM; media compared: RPMI vs HPLM.
Turning to `O=C(O)C(=O)O.[NH-][C@@H]1CCCC[C@H]1[NH-].[Pt+2]` [Oxaliplatin], the “percent difference in area under dose-response curve” value (“percent difference in area” below) is -2.44%.
The figure for `COc1cc(Nc2ncc3c(n2)-c2ccc(Cl)cc2C(c2c(F)cccc2OC)=NC3)ccc1C(=O)O` is -13.5%; for `Clc1ccc(Nc2nnc(Cc3ccncc3)c3ccccc23)cc1` [Vatalanib_2HCl] it is -4.56%.
Turning to `Cc1cnc(Nc2ccc(OCCN3CCCC3)cc2)nc1Nc1cccc(S(=O)(=O)NC(C)(C)C)c1`, the “percent difference in area” value is -10.7%.
With `CCc1nc(N)nc(N)c1-c1ccc(Cl)cc1` [Pyrimethamine], the “percent difference in area” value stood at 33.6%.
As to `CNC(=O)c1cc(Oc2ccc(NC(=O)Nc3ccc(Cl)c(C(F)(F)F)c3)cc2)ccn1` [Sorafenib], the “percent difference in area” value is 2.21%.
For the compound `CC(/C=C/C(=O)NO)=C\[C@@H](C)C(=O)c1ccc(N(C)C)cc1` [Trichostatin_A], the “percent difference in area” value is -9.24%.
The figure for `CCC(C)(C)C(=O)O[C@H]1C[C@@H](C)C=C2C=C[C@H](C)[C@H](CC[C@@H]3C[C@@H](O)CC(=O)O3)[C@H]21` [Simvastatin] is -12.1%.
In the case of `COc1cc([C@@H]2c3cc4c(cc3[C@@H](O[C@@H]3O[C@@H]5CO[C@@H](C)O[C@H]5[C@H](O)[C@H]3O)[C@H]3COC(=O)[C@H]23)OCO4)cc(OC)c1O` [Etoposide] it was -22.4%; in that of `Cn1cncc1[C@@](N)(c1ccc(Cl)cc1)c1ccc2c(c1)c(-c1cccc(Cl)c1)cc(=O)n2C` [Tipifarnib], -21.7%.
The figure for `O=c1[nH]cc(F)c(=O)[nH]1` [5_Fluorouracil] is 0.782%; for `C=CCN(C)CCCCCCOc1ccc(C(=O)c2ccc(Br)cc2)c(F)c1` it is -0.097%; for `CC(=O)O[C@H]1C(=O)[C@@]2(C)[C@H]([C@H](OC(=O)c3ccccc3)[C@]3(O)C[C@H](OC(=O)[C@H](O)[C@@H](NC(=O)c4ccccc4)c4ccccc4)C(C)=C1C3(C)C)[C@]1(OC(C)=O)CO[C@@H]1C[C@@H]2O` [Paclitaxel] it is -45.1%.
On to `O=C(NC1CCNCC1)c1n[nH]cc1NC(=O)c1c(Cl)cccc1Cl`, for which the “percent difference in area” value is -11.2%.
On to `Oc1ccc(Nc2nc(-c3ccc(Cl)cc3)cs2)cc1`, for which the “percent difference in area” value stood at 6.02%.
In the case of `Cc1cccc(CC(=O)N2CCc3c2ccc(-c2cn(C)c4ncnc(N)c24)c3F)n1`, the “percent difference in area” value was -5.2%.
In the case of `CN(C)C/C=C/C(=O)Nc1cc2c(Nc3ccc(F)c(Cl)c3)ncnc2cc1O[C@H]1CCOC1` [Afatinib] it was 2.93%; in that of `O=C(Cc1ccc(-c2ccc(OCCN3CCOCC3)cc2)cn1)NCc1ccccc1`, -13.1%; in that of `Cc1c(NC(=O)OC[C@@H]2COCCN2)cn2ncnc(Nc3ccc4c(cnn4Cc4cccc(F)c4)c3)c12`, 3.34%.
In the case of `COC(=O)Nc1nc2cc(C(=O)c3cccs3)ccc2[nH]1` [Nocodazole] it was -17.2%; in that of `O=C(CCCCCCC(=O)Nc1ccc([C@H]2O[C@@H](CSc3nc(-c4ccccc4)c(-c4ccccc4)o3)C[C@@H](c3ccc(CO)cc3)O2)cc1)NO` [Tubacin], -4.43%.
As for `C#Cc1cccc(Nc2ncnc3cc(OC)c(OCCCCCCC(=O)NO)cc23)c1`, the “percent difference in area” value was determined as 8.57%.
The figure for `Cc1cc(CS(=O)(=O)c2ccccc2)cc(OCc2ccc(CN3CCC[C@@H]3CO)cc2)c1` is 1.05%; for `CN(Cc1cnc2nc(N)nc(N)c2n1)c1ccc(C(=O)N[C@@H](CCC(=O)O)C(=O)O)cc1` [Abitrexate] it is -8.44%.
In the case of `COc1cc(OC)c(/C=C/S(=O)(=O)Cc2ccc(OC)c(NCC(=O)O)c2)c(OC)c1` [Rigosertib], the “percent difference in area” value was -46.7%.
Regarding `NC(=O)Nc1sc(-c2ccc(F)cc2)cc1C(N)=O`, the “percent difference in area” value was found to be 6.37%.
Regarding `CC1(C)C=C(CN2C/C(=C\c3ccc(F)cc3)C(=O)/C(=C/c3ccc(F)cc3)C2)C(C)(C)N1O`, the “percent difference in area” value is 2.04%.
With `CC1(C)CCC(c2ccc(Cl)cc2)=C(CN2CCN(c3ccc(C(=O)NS(=O)(=O)c4ccc(N[C@H](CCN5CCOCC5)CSc5ccccc5)c(S(=O)(=O)C(F)(F)F)c4)cc3)CC2)C1`, the “percent difference in area” value is -1.13% and -0.0577%.
The figure for `CC(C)(C)C(=O)Nc1ccc2c(c1)C(=O)C(=O)c1ccccc1-2` is 2.11%.
Consider `O=C(O)Cc1cccc(OCCCN(Cc2cccc(C(F)(F)F)c2Cl)CC(c2ccccc2)c2ccccc2)c1`, for which the “percent difference in area” value was determined as 1.28%.
For `O=C(Nc1cccc(Cl)c1)Nc1ncc(CCNc2ncnc3ccsc23)s1` [SNS314_Mesylate], the “percent difference in area” value is -24.4%.
In the case of `Cc1[nH]c(/C=C2\C(=O)Nc3ccc(S(=O)(=O)N(C)c4cccc(Cl)c4)cc32)c(C)c1C(=O)N1CCN(C)CC1` it was -9.77%; in that of `Nc1nc(Cl)nc2c1ncn2[C@@H]1O[C@H](CO)[C@@H](O)[C@@H]1F` [Clofarabine], -18.6%; in that of `O=C(Nc1cccc(C(F)(F)F)c1)Nc1cc(S(=O)(=O)NC2CC2)ccc1-c1ccsc1`, -8.01%.
